Assay outcomes: PubChem, National Center for Advancing Translational Sciences (NCATS)
Sfp PPTase inh: blocks B. subtilis Sfp PPTase activity. hit rate 3.5% among 310,000. Biochemical Sfp PPTase activity, qHTS. Potency, µM, for the others: largest response in the series, negative = inhibition, hits mostly inhibitors. Q9F4F7;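 note: the enzyme is Sfp with the accession as filed and its product quenches rhodamine fluorescence; 0% = enzyme reaction without inhibitor and -100% = no enzyme wells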
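With Hepes-Na pH 7.6 buffer containing 10 mM MgCl2, Sfp (15 nM) modified BHQ-2-YbbR (12.5 uM) using rhodamine-CoA (5 uM). Two reads 30 minutes apart at 525/598 nm yielded each well's rate.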
VP16 counter: Gal4-VP16 reporter inhibition counter-screen; Potency, µM (titrated, usually from 53.6 µM), inactives show at the highest dose activity, negative = inhibition, usual class: inhibitors; Drosophila S2 Gal4-VP16 UAS-luciferase, luminescence, 20 h; AID 2546; hit rate 3.5% among 310,000;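 note: Gal4-VP16 expression switched on by copper sulfate through the metallothionein promoter; % is set by controls: 0 for no effect and ±100 for the full control effect; nearly all actives have a fitted effect of over 50% in size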
PINK1 modulator: changes PINK1 expression; PINK1 immunofluorescence, high-content cytometry, 24 h; Potency, µM (titrated, usually from 76.6 µM), without a hit: at the highest dose activation (PINK1 increase), hits mostly activators; hit rate 0.2% among 410,000; AID 624263; active = well fitted activation curve with a large enough effect; inconclusive = small, poorly fitted or top-dose-only effect; cell line not stated here; note: % of control where 0% means no effect; nearly all actives have a fitted effect of over 65% in size
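Measures PINK1 amount and localization on or inside mitochondria by immunofluorescence. Stable cells get compounds at 5 concentrations for 24 hours before fixation and staining; CCCP controls included.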
RORg inh: ROR gamma (mouse) transcription inhibition. Drosophila S2 Gal4-RORgamma UAS-luciferase reporter, 20 h. Potency, µM (titrated, usually from 53.6 µM), inactives show at the top dose activity change, negative = inhibition, usual class: inhibitors. hit rate 5.4% among 310,000; note: % is set by controls: 0 for no effect and ±100 for the full control effect; nearly all actives have a fitted effect of over 60% in size
Target sequence (P51450 whole entry, looked up, the tested form may be a part): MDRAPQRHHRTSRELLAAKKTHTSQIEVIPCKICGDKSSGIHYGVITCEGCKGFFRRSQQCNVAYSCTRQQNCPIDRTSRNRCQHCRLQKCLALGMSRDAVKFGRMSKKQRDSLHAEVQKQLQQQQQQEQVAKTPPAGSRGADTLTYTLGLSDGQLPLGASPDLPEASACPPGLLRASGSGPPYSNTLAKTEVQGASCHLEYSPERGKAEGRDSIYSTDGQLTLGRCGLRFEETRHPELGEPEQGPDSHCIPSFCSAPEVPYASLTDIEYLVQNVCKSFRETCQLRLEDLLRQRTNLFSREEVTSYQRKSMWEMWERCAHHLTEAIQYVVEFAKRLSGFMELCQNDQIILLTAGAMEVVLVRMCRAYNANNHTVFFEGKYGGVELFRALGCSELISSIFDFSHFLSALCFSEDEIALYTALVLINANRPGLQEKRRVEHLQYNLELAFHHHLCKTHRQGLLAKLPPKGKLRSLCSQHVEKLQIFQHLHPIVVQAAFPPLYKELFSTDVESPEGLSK
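A Gal4/UAS one-hybrid system in insect cells: metallothionein-promoter Gal4–ROR gamma fusion plus Photinus luciferase reporter. Copper sulfate 700 uM final, 20 hr ambient incubation, luminescent detection after 10 min with reagent.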
Epigenetic derep: epigenetic control regulation, reporter derepression; murine LDR cells, GFP reporter derepression, 30 h; Potency, µM (series often up to 53.9 µM), without a hit: at the top dose GFP activation, actives largely listed as activators; hit rate 0.2% among 280,000; AID 1865; note: % of control where 0% means no effect; nearly all actives have a fitted effect of over 60% in size
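Murine LDR cells carrying a silenced, genomically integrated CMV-driven GFP reporter were exposed to compound for 30 hours at 37 C. After PBS washes, GFP-positive cells (20–120 um objects) were counted by laser-scanning microplate cytometry.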
ClpP mod: qHTS Assay for Activators of ClpP; ATP-dependent Clp protease proteolytic subunit (Bacillus subtilis (strain 168)), P80244; purified B. subtilis ClpP, FRET peptide cleavage, 20 min; Potency, µM (top dose mostly 57.5 µM), for inactives: at the highest dose activity change, negative = active; hit rate 1.9% among 340,000; AID 651965, 2013; active = well fitted falling curve with a large enough effect; inconclusive = small, poorly fitted or top-dose-only effect; inactive = no such curve, though single readings can be large or run the other way; note: the source files actives as falling curves though it sought activators and does not explain the sign; nearly all actives have a fitted effect of over 65% in size
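FRET quenching reversal measured ClpP activation: 10 microg/mL B. subtilis ClpP at pH 8 with the FRET-FV decapeptide, read at 430 nm after 320 nm excitation. The 20-min minus 0-min signal was scaled between DMSO/no-enzyme wells and ADEP (5.8 microM final).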
Starred values were filed as active, the others as inactive; ? = inconclusive; . = no result given; [ ] = remark or other dose. This is a sample that favours compounds with a hit; in the whole collection about 8.1% have one here. Unless noted, calls come from the whole dose curve; as a rule, active = well fitted curve in the direction sought with a large enough effect; inconclusive = small, poorly fitted or top-dose-only effect, or another doubt; inactive = no such curve, though single readings can be large; an effect the other way counts as inactive or inconclusive. Potency is the fitted concentration of half-maximal effect.

SMILES | Sfp PPTase inh | VP16 counter | PINK1 modulator | RORg inh | Epigenetic derep | ClpP mod
CCCCCCCCCn1c2c(c(=N)c3c1CCC3)CCCC2 | 45µM* | ? | -1% | 4µM* | 1% | .
O=c1c(-c2ccccc2)nc2cnc(Nc3ccccc3)nc2n1Cc1cccs1 | 9% | -4% | ? | -3% | . | .
CCC(C)(C)C1CCC2(CC1)NC(=S)N(c1ccccc1)N2 (centres undefined) | 79µM* | ? | 4% | ? | 0% | -2%
Cc1ccccc1NC(=O)Cn1cc(S(=O)(=O)c2ccccc2)c(=O)c2ccccc21 | . | . | 1% | . | -1% | 0%
Cn1c(C2CCC2)nc2cc(C(=O)N3CCOc4ccccc4C3)cc(NC(=O)C3CCCO3)c21 (centres undefined) | . | . | 1% | . | . | .
c1csc(-c2noc(COc3ccc4c(c3)CCCC4)n2)c1 | 45µM* | 7% | 0%[38.3 µM] | ? | -1% | 1%
O=C(/C=C/c1ccco1)NC(=S)Nc1ccc(N2CCCC2)cc1 | -29% | 3.2µM* | 12% | 2µM* | 1% | 4%
O=c1cc(O)c2c([nH]1)CCC2 | . | . | 2% | . | . | -5%
Cc1ccc(Nc2nc3ccccc3c(=O)s2)cc1C | -8% | 3.5µM* | 2% | 2.8µM* | 6% | 0%
COc1ccccc1N1CCN(C(=O)c2cnc(N3CCOCC3)c3ccccc23)CC1 | . | . | 6% | . | 0% | -16%
COc1ccc(C/C(C)=N/NC(=S)Nc2ccccc2F)cc1 | -13% | -5% | 1% | 6% | 2% | .
CCOc1ccc(C(=O)NC2CCN(C(=S)NCc3ccco3)CC2)cc1 | 7.1µM* | -17%[0.365 µM] | 5%[38.3 µM] | 24% | -10% | 0%
CC(=O)C1=C(C)NC(SCC(N)=O)=C(C#N)C1CC(C)C (centres undefined) | 7% | 2% | 0% | 1% | 2% | .
COC(=O)C(N)Cc1ccc(O)cc1 (centres undefined) | 8% | 7% | -1% | -3% | -1% | 3%
O=C(CCCN1C(=O)/C(=C/c2ccccc2Cl)SC1=S)NNC(=O)c1ccncc1 | -12% | 10µM* | 6% | ? | -2% | .
Cc1cccc(OCC(=O)NCC(=O)N/N=C/c2cc(Br)cc(Br)c2O)c1 | 2% | 6.3µM* | 1% | 2µM* | . | .
N#Cc1nc(-c2cccs2)oc1N1CCN(c2ccccc2)CC1 | 15% | -13% | 12%[38.3 µM] | -38% | 0% | 28µM*
CNc1ccc(Br)cc(C(=O)/C=C/c2ccc(Cl)cc2Cl)c1=O | 14µM* | -29% | 7% | ? | ? | .
COC(=O)c1ccccc1N/C=C/C(=O)c1ccc(Br)cc1 | ? | -17% | 14% | -3%[10 µM] | -1% | 25µM*
CC(C)Cc1c2c([nH]c(=S)c1C#N)CCCC2 | 2µM* | ? | 0% | 6.3µM* | -6% | -3%
CCCC(=O)NC(=S)Nc1c(C)cc(Br)cc1C | . | . | 14% | . | . | 5%
CC(C)(C)c1ccc(OCC(=O)NNC(=S)NC(=O)c2ccccc2[N+](=O)[O-])c(Br)c1 | 40µM* | 16µM* | ? | 11µM* | 0% | 2%
CC(=O)/C=C/c1ccc2c(c1)S(=O)(=O)N(C1CCCC1)[C@H]2CC(C)=O | . | . | . | . | . | -2%
COc1ccc(CC(=O)NNC(=O)c2cc(Cl)ccc2OC)cc1 | . | . | ? | . | . | 28µM*
CCOc1ccc(-c2nnc(NC(=O)Cc3cc(OC)c(OC)c(OC)c3)o2)cc1 | -6% | ? | 3% | 11µM* | . | -9%
Cn1c(/C(C#N)=C(\O)c2cccc(F)c2)nc2ccccc21 | -3% | 7.1µM* | 3% | 7.1µM* | . | -4%
